# Assay results taken from paper PMC7862700, “An all-to-all approach to the identification of sequence-specific readers for epigenetic DNA modifications on cytosine”.
# How the values were obtained:
# Assay in all cases: DAPPL (digital affinity profiling via proximity ligation, sequencing); 10 mM Tris-HCl pH 7.5, 50 mM NaCl, 1 mM DTT, 4% glycerol, room temperature, 30 min; GST-TFs on glutathione beads, 16-mer random dsDNA library, 0.1% formaldehyde crosslink after washing; high values mean tight binding
# HSF1 = HSF1 (Homo sapiens, UniProt Q00613 1-529); settings: protein: recombinant; tags: N-terminal GST; chain copies: 3; dsDNA, one strand shown
# Sequence of HSF1 (Q00613 whole entry, the tested form may be a part): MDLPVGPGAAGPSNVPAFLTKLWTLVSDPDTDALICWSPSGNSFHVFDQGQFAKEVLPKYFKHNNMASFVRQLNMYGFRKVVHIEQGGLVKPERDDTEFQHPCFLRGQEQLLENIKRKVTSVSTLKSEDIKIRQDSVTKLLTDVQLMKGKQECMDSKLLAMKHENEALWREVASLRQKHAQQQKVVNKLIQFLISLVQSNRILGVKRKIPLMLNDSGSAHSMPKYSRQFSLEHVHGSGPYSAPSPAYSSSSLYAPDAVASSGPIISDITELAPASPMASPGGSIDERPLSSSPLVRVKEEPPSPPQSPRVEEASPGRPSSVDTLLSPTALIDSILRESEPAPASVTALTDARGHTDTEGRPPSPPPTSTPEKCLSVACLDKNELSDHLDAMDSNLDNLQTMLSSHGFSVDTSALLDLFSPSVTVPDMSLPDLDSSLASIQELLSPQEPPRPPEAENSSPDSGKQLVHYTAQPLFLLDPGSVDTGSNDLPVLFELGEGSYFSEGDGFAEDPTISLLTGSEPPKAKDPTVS
# Method in brief: (§1)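 Yeast served to express human transcription factors as GST fusions, which were then captured on glutathione beads and labelled with DNA barcodes. Pooled with a tag-only sample, they were incubated with 200 nmole of a 16-mer random double-stranded DNA library for 30 min at room temperature in Tris/NaCl/DTT/glycerol buffer, washed, crosslinked with 0.1% formaldehyde, ligated by proximity, amplified by PCR and sequenced. Dividing each hexamer's read frequency for a factor by its frequency for the tag-only sample gives the binding signal.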
# SPIC = molecular target: T1, SPIC (Homo sapiens, UniProt Q8N5J4 1-248); settings: protein: recombinant; tags: N-terminal GST; dsDNA, one strand shown
# T1 sequence: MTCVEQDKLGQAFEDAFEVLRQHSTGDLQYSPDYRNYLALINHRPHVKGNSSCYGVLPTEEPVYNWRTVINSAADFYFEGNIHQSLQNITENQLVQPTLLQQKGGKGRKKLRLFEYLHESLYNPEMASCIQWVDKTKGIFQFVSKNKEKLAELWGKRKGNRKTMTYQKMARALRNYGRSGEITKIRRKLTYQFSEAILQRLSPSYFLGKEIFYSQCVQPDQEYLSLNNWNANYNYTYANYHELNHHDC
# Method in brief: as §1
# ELK4 = molecular target: T2, ELK4 (Homo sapiens, UniProt P28324-2 1-405); settings: protein: recombinant; tags: N-terminal GST; dsDNA, one strand shown
# T2 sequence: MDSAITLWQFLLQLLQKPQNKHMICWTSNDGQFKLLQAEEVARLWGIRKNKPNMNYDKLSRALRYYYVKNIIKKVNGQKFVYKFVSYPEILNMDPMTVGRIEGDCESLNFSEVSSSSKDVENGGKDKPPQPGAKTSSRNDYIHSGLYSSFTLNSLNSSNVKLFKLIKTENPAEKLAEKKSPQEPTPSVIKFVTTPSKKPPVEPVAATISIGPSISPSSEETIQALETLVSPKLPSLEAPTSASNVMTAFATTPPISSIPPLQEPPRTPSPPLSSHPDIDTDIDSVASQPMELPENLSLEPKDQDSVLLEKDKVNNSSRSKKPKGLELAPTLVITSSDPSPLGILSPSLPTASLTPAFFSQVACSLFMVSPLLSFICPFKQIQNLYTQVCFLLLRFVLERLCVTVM
# Method in brief: as §1
# ELF3 = molecular target: T3, ELF3 (Homo sapiens, UniProt P78545 1-371); settings: protein: recombinant; tags: N-terminal GST; dsDNA, one strand shown
# T3 sequence: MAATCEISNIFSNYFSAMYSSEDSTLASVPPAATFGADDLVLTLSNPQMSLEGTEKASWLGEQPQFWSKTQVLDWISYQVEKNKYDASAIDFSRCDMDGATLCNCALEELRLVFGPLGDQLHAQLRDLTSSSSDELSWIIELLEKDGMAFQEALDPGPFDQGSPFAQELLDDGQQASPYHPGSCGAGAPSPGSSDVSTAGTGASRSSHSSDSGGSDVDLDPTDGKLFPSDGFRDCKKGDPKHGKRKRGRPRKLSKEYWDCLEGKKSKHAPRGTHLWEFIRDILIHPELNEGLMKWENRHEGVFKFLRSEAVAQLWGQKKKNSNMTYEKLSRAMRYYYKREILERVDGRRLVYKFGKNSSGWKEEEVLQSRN
# Method in brief: as §1
# CRX = CRX (Homo sapiens, UniProt O43186 1-299); settings: protein: recombinant; tags: N-terminal GST; dsDNA, one strand shown
# Sequence of CRX (O43186 whole entry): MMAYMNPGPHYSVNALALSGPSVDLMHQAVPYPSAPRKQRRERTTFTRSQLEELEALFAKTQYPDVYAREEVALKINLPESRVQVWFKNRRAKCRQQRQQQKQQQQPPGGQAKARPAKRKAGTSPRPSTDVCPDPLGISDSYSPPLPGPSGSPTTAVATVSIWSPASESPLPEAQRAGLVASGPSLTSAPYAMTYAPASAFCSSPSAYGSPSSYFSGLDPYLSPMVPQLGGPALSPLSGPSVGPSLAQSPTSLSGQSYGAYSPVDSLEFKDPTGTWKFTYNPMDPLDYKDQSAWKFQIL
# Method in brief: as §1
# ERF = molecular target: T4, ERF (Homo sapiens, UniProt P50548 1-548); settings: protein: recombinant; tags: N-terminal GST; dsDNA, one strand shown
# T4 sequence: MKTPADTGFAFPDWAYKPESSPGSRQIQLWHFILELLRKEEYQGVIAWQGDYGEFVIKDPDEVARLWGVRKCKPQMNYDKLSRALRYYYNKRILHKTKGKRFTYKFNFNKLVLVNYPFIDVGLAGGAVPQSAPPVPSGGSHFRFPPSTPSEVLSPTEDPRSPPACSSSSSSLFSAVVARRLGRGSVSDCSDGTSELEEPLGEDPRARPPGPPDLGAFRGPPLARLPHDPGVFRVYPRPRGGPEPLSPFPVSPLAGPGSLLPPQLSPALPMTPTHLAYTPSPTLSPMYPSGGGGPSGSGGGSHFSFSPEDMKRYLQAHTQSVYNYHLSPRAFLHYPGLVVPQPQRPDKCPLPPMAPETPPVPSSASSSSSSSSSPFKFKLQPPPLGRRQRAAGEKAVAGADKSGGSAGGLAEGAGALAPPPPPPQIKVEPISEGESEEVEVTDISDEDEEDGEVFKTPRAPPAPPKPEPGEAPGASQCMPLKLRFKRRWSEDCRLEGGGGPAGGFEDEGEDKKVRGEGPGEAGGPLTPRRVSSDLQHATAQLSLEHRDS
# Method in brief: as §1
# ETV3L = molecular target: T5, ETV3L (Homo sapiens, UniProt Q6ZN32 1-361); settings: protein: recombinant; tags: N-terminal GST; dsDNA, one strand shown
# T5 sequence: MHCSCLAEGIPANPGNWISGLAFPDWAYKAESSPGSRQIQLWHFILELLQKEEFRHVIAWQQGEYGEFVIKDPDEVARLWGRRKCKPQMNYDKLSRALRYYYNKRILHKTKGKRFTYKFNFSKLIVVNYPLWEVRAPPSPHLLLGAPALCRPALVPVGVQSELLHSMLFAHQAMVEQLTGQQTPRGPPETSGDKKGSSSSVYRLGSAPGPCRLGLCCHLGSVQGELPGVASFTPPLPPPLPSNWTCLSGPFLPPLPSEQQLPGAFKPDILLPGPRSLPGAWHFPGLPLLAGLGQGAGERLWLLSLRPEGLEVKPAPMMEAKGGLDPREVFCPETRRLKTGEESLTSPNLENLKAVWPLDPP
# Method in brief: as §1
# ETS2 = molecular target: T6, ETS2 (Homo sapiens, UniProt P15036 1-469); settings: protein: recombinant; tags: N-terminal GST; dsDNA, one strand shown
# T6 sequence: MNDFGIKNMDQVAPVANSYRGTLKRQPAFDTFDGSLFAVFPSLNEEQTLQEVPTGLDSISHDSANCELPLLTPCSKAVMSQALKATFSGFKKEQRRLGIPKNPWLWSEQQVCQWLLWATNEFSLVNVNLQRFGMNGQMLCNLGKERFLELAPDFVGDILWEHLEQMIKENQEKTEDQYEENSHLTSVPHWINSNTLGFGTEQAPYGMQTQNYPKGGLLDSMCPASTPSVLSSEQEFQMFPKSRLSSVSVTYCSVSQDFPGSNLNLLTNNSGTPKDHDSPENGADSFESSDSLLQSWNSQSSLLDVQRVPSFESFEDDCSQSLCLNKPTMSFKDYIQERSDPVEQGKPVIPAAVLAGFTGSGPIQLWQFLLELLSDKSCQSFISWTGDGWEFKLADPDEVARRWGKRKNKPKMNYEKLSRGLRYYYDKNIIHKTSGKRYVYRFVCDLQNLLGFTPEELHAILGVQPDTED
# Method in brief: as §1
# SPDEF = molecular target: T7, SPDEF (Homo sapiens, UniProt O95238 1-335); settings: protein: recombinant; tags: N-terminal GST; dsDNA, one strand shown
# T7 sequence: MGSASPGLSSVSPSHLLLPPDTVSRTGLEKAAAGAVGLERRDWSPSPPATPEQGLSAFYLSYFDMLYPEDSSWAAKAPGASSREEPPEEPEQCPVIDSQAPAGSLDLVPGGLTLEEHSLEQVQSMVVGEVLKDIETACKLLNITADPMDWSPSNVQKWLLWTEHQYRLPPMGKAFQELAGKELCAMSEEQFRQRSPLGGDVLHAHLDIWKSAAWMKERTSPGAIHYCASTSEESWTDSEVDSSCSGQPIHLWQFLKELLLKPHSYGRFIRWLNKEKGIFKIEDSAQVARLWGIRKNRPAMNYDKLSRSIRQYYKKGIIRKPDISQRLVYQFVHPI
# Method in brief: as §1
sequence,measurement,setting,value
GTAGAT,binding signal,HSF1,"1 fold enrichment (6-mer frequency, TF over GST control)"
same,binding signal,SPIC,"1.16 fold enrichment (6-mer frequency, TF over GST control)"
same,binding signal,ELK4,"1.01 fold enrichment (6-mer frequency, TF over GST control)"
same,binding signal,ELF3,"1.01 fold enrichment (6-mer frequency, TF over GST control)"
same,binding signal,CRX,"1.07 fold enrichment (6-mer frequency, TF over GST control)"
same,binding signal,ERF,"1.06 fold enrichment (6-mer frequency, TF over GST control)"
same,binding signal,ETV3L,"1.09 fold enrichment (6-mer frequency, TF over GST control)"
same,binding signal,ETS2,"1.02 fold enrichment (6-mer frequency, TF over GST control)"
same,binding signal,SPDEF,"1.04 fold enrichment (6-mer frequency, TF over GST control)"
